Data published in PubChem BioAssay AID708 (SRMLSC, 2007).
Hit rate of the full screen: of about 65,000 compounds, fewer than 10 were called active.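 Rule for the calls: active = at 10 µM dose, initial 340 nm absorbance at least 2 fold that of control wells; inactive = change under 2 fold.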 The list is a sample of the results.

Test: compound light absorbance at 340 nm, profiling panel, artefact control, biochemical, MLSMR library, data from PS, PMK, MK assays (AID 708);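 note: initial absorbance extrapolated from kinetic A340 decline of NADH oxidation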
Conditions: compound absorbance at 340 nm, fold over control; at 10 µM; active compounds read high

Fold change, inactive:
CCCCCN(C(=O)NC(=O)Nc1ccccc1C)S(C)(=O)=O 1
CCNc1nc(N)nc(Oc2ccc(OCC)nn2)n1 1.07
CCOC(=O)CSc1nncc2ccc(OC)c(OC)c12 1.07
CCN(CC)S(=O)(=O)c1cc(C(=O)Nc2ccccn2)ccc1C 1.09
Cc1c2cnn(-c3ccccc3)c(=O)c2c(C)n1CCCC(=O)N1CCN(C)CC1 1.06
CNC(=O)c1cc2c(ccc3ccccc32)oc1=N 1.04
CSc1ncccc1C(=O)OCC(=O)N1CCOCC1 1.01
COc1ccc(-c2cn3ccsc3n2)cc1 1
CCCn1c(C(O)c2ccc(OCC)cc2)nc2ccccc21 (configuration not stated) 1.02
O=C(NCc1ccco1)C1CCCN(S(=O)(=O)c2cccc3nonc23)C1 (configuration not stated) 1.03
CCn1nc(NC(=O)c2ccco2)c2cc3ccc(C)cc3nc21 1.07
Cc1ccc(-n2nc(-c3ccco3)cc2C(=O)NCc2cccnc2)cc1 0.99
COc1ccc(C2CC(c3ccc(C)cc3)Nc3nc(N)nn32)cc1 (configuration not stated) 1.02
Cc1ccc(C(=O)Nc2nnc(-c3ccncc3)s2)o1 1.33
CN(CCC#N)c1ncnc2scc(-c3ccccc3)c12 1.03
COc1ccc(C2CC(c3ccc(C)cc3)Nc3ncnn32)cc1 (configuration not stated) 0.99
CSc1nsc(SC)c1NC(=O)OC1CCCCC1 1.03
Cc1ccc(NC2=NC(c3ccccc3)n3c(nc(C)cc3=O)N2)cc1 (configuration not stated) 1.01
Cc1ccc(C2c3c(oc4ccc(C)cc4c3=O)C(=O)N2CCCN2CCOCC2)cc1 (configuration not stated) 1.07
Cc1occc1C(=O)Nc1nnc(-c2ccncc2)s1 1.18
CCn1c(SCC(=O)NCc2ccco2)nnc1-c1ccc(N)cc1 1.03
COc1cccc(OCCOc2cccc(/C=N/n3cnnc3)c2)c1 1.05
C=CCn1c(CC(=O)Nc2cccc(OC)c2)nnc1SCC(=O)NC1CCCCC1 1.04
Cc1ccc(NC(=O)CS(=O)CC(=O)N(c2ccccc2)C(C)C(=O)NC2CCCC2)cc1 (configuration not stated) 0.99
CCCOc1ccccc1-c1nc(SCCC(=O)O)n[nH]1 1
O=c1cccc(-c2ccc(Br)cc2)o1 1.07
CN1C(C)(C)CC(NC(=O)CCC(=O)NC2CC(C)(C)N(C)C(C)(C)C2)CC1(C)C 1.05
Cc1ccc(S(=O)(=O)NCc2csc(C)n2)c(C)c1 0.97
CCOC(=O)c1ccccc1NC(=O)CC1Nc2ccccc2NC1=O (configuration not stated) 1.07
O=C(CCCOc1ccccc1)Nc1cccc(C(=O)O)c1 1.03
O=P(c1cccs1)(c1cccs1)c1cccs1 1.01
Cc1nnc(SCc2ccc(C(=O)c3ccc(Cl)cc3)o2)n1-c1ccccc1 1.14
c1csc(-c2cn3c(n2)SCC3)c1 1.03
COc1ccc(OCc2cccc(C(=O)N3CCCC3)c2)cc1 0.98
CCCC(=O)C1=C(N(C)c2ccccc2)CC(C)(C)C(C(=O)OC)C1=O (configuration not stated) 1.04
c1ccc(-c2nnc(SCc3nc4ccccc4[nH]3)o2)cc1 1
CC(=O)c1cccc(NC(=O)N2CCCC2C(=O)NCCC(C)C)c1 (configuration not stated) 1
Cc1ccccc1S(=O)(=O)Cc1ccc(C(=O)NCCN2CCCCC2C)o1 (configuration not stated) 0.98
CCOc1ccc(C2C(C(=O)O)c3ccccc3C(=O)N2CCN2CCOCC2)cc1 (configuration not stated) 1.01
Cc1ccccc1OCCC(=O)Nc1c(C)n(C)n(-c2ccccc2)c1=O 1.04
COc1ccccc1NC1=NC(c2ccc(Cl)cc2)N=C(N)N1 (configuration not stated) 1.01
CC1CN(C(=O)CN2C(=O)NC(C)(c3ccccc3)C2=O)CC(C)O1 (configuration not stated) 1.02
CCC(C)Sc1nc(C)nc2c1c(=O)n(C)c(=O)n2C (configuration not stated) 1.03
CCNc1nc(NCC)nc(N(C)n2cnnc2)n1 1.02
CC(C)c1cc(C(=O)O)on1 0.99
O=C(CCCC(=O)N(CC(=O)NC1CCCC1)Cc1ccccc1Cl)Nc1ccccn1 1.01
O=C(CCN1C(=O)C2C3C=CC(C3)C2C1=O)Nc1ccccc1F (configuration not stated) 0.99
COc1ccc(OC)c(C(c2nnnn2C(C)(C)C)N2CCc3ccccc3C2)c1 (configuration not stated) 1.04
O=C(OCC(=O)N1CCN(C(=O)c2ccco2)CC1)c1ccccc1Cc1ccccc1 1
CC(C)CCNC(=O)CCNS(=O)(=O)c1ccc(Cl)cc1 0.97
Cc1cc(/C=N/n2cnnc2)c(C)n1-c1cccc(C(=O)O)c1 1.11
O=C(CNCCO)NC12CC3CC(CC(C3)C1)C2 1.03
CCN(c1ccccc1)S(=O)(=O)c1ccc(N)cc1 1.02
CC(=O)NS(=O)(=O)c1ccccc1 1
CCC(CC)c1nnc(NS(=O)(=O)Cc2ccccc2)s1 1.04
CCOc1cc(S(=O)(=O)NC2CC(C)(C)NC(C)(C)C2)ccc1F 1.05
O=C1CCCC(O)=C1C=NCCc1ccccc1 0.99
O=C(Nc1cc(=O)[nH]c2ncnn12)c1ccccc1Cl 0.98
Cn1c2c(c(=O)n(C)c1=O)C(c1ccc(O)cc1)Nc1ccccc1O2 (configuration not stated) 1
Cc1occc1C(=O)N1CCCc2ccccc21 1.01
COc1ccc(C2SCCN2S(=O)(=O)c2ccccc2)cc1OC (configuration not stated) 0.98
Cc1cc(C)cc(N(C(C)C(=O)Nc2c(C)n(C)n(-c3ccccc3)c2=O)S(C)(=O)=O)c1 (configuration not stated) 1.05
Cn1nnnc1SCC(=O)N1CCN(Cc2ccccc2)CC1 1.01
CC(=O)Nc1cc(C(=O)O)ccc1S(=O)(=O)c1ccc(Cl)cc1 1.03
CCC1CCCCN1CCNS(=O)(=O)c1ccc2c(c1)CCN2C(C)=O (configuration not stated) 1.03
O=C(CSc1nnc(-c2ccoc2)o1)N1CCOCC1 1.05
COc1cc(OC)cc(C(=O)NCCSCc2ccco2)c1 1.02
CC(=O)NC1CC2CCCC(C1)N2CC(=O)Nc1ccccc1 (configuration not stated) 1
COc1cc2[nH]c(=O)n(CCC(=O)NC3CCN(Cc4ccccc4)CC3)c(=O)c2cc1OC 1.06
COC(=O)c1ccc(/C=N\n2c(C)nnc2C)cc1 1.02
O=C(COc1ccccc1Cl)Nn1cnnc1 1.08
Cc1cc(-n2nc(C)cc2C)n2ncc(-c3ccccc3)c2n1 1.03
CCOC(=O)c1c(CN2CCOCC2)n(-c2ccccc2)c2ccc(O)cc12 0.98
Cc1ccc2nc(S(=O)(=O)O)[nH]c2c1 1.02
CC(=O)c1cc(C#N)c(SCC(=O)C(C)(C)C)nc1C 1.07
CC(=C1C(=O)c2ccccc2C1=O)N1CCN(c2ccccn2)CC1 1.15
CCS(=O)(=O)NCCc1ccc(OC)c(OC)c1 1.02
CCOC(=O)COc1ccc(Cl)cc1C1NC(=O)NC(C)=C1C(C)=O (configuration not stated) 1.05
COc1ccc(-c2ccc(-c3noc(-c4ccncc4)n3)c(OC)n2)cc1 1.09
CSc1nc(O)c(Cc2ccccc2)c(=O)[nH]1 1
COc1ccccc1N1CCN(C(=O)c2c(-c3c(Cl)cccc3Cl)noc2C)CC1 0.98
Cc1cccc(OCc2nnc(SCC(=O)N3CCN(C(=O)c4ccco4)CC3)n2C)c1C 1.02
COCCn1nnnc1CN1CCC(NC(=O)Nc2cccc(OC)c2)CC1 1
CC(=O)c1c(N2CCOCC2)nc(=S)n(Cc2ccccc2)c1C 1.06
COc1cc(CO)c(C2(CO)CCCC2)cc1OC 1.04
CCOC(=O)C1=C(O)CSC1=Nc1cccc(Cl)c1 1.02
CCOC(=O)c1ccc2[nH]c(C)c(CN3CCN(C)CC3)c(=O)c2c1 1
Cc1nn(-c2ccccc2)c(CC(C)(C)C(=O)O)c1C(=O)O 1.02
COc1ccc2c(c1OC)C(=O)N(c1ncn[nH]1)C2 1.04
CC(C)(C)NC(=O)C(c1ccncc1)N(C(=O)CNC(=O)c1ccco1)c1ccc2c(c1)OCO2 (configuration not stated) 0.98
COc1ccc(N2C(=O)C3CCCN3C2c2cc(OC)c(OC)cc2OC)cc1 (configuration not stated) 1.01
O=C1c2ccccc2C(O)N1Cc1ccccc1Cl (configuration not stated) 1.03
COc1cccc(C(=O)Nc2c3c(nn2-c2cccc(C)c2C)CS(=O)(=O)C3)c1OC 1.01
CCC(=O)N1CCc2cc(S(=O)(=O)NC(C(=O)N3CCc4ccccc4C3)C(C)C)ccc21 (configuration not stated) 1
CCOc1cc(C(=O)N2CCc3cc(OC)c(OC)cc3C2)ccc1OC(F)F 0.97
O=C(Nc1cnn(Cc2ccc(Cl)cc2)c1)C1CCCC1 1.03
c1cc(-n2cnnn2)ccc1NC1=NCCC1 1.01
O=C(C1CCCO1)N(Cc1ccccc1)c1ccccc1 (configuration not stated) 1.03
CC(C)OC(=O)C(C#N)c1nc2ccccc2nc1N1CCN(Cc2ccc3c(c2)OCO3)CC1 (configuration not stated) 1.02
CCN1CCN(C(=O)c2ccccc2N(C)S(=O)(=O)c2ccc(C)cc2)CC1 1.05
COc1c(O)cccc1-c1nnn(CCC(=O)OCC(=O)c2ccccc2)n1 1.01
CS(=O)(=O)N(C(=O)NC(=O)NC1CCS(=O)(=O)C1)C1CCCCC1 (configuration not stated) 1.04
